Source: PubChem BioAssay AID1533 (PCMD, 2009)
About 45 (0.03%) of roughly 160,000 compounds were called active. This is one part of a sample in which actives are shown more often than they occur. Cut-off read from the data, not from the text of the source: active = inhibition mostly above about 34% (no sharp cut-off); inconclusive = no clear call, values can overlap the other calls; inactive = mostly below about 22%.

Target: dTDP-4-dehydrorhamnose reductase (Mycobacterium tuberculosis (strain ATCC 25618 / H37Rv)) + dTDP-4-dehydrorhamnose 3,5-epimerase (Mycobacterium tuberculosis (strain ATCC 25618 / H37Rv)) (UniProt P9WH09+P9WH11)
Sequence (P9WH09 whole entry, looked up): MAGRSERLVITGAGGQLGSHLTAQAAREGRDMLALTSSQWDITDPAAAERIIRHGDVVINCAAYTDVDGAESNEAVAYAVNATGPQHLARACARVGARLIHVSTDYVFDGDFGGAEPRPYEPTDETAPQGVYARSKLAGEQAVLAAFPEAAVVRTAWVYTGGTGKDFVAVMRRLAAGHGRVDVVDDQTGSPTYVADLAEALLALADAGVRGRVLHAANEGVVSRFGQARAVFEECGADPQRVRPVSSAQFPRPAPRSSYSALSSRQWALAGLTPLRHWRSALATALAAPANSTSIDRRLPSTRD
Sequence (P9WH11 whole entry, looked up): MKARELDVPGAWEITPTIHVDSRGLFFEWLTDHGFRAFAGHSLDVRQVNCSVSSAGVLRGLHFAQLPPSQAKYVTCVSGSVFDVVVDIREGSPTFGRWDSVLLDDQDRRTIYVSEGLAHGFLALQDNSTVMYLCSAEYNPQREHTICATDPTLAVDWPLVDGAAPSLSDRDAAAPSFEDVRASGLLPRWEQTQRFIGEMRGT
Test: M. tuberculosis RmlC/RmlD coupled enzyme inhibitors, primary screen, biochemical, compound mixtures, 384-well, from 1536-well plates (AID 1533)
Conditions: RmlC+RmlD coupled enzyme assay, percent inhibition, primary screen in compound mixtures, stronger effect = higher value

With `CCn1c(SCC(=O)Nc2sc(C)c(C)c2C#N)nnc1C1CC1` the inhibition (at 3.6 µM) was -13.3% (inactive).
In the case of `CN1CCN(C2=NCCO2)CC1`, the inhibition (at 3.6 µM) is reported as -5.76% (inactive).
With `CCOC(=O)c1ccccc1NC(=S)N1CCC(C(N)=O)CC1` the inhibition (at 3.6 µM) was -16.5% (inactive).
With `O=C(O)CCCCCCCCCC[n+]1ccccc1` the inhibition (at 3.6 µM) was 9.14% (inactive).
For `O=C1/C(=C/c2coc3ccc(O)cc3c2=O)SC(=S)N1c1ccccc1`, the inhibition (at 3.6 µM) was -8.54% (inactive).
For `CCOC(=O)CNc1nc(Cl)nc(Nc2ccccc2)n1`, the inhibition (at 3.6 µM) was 0.72% (inactive).
With `CCOc1ccc2nc(NCCNC(=O)C(C)(C)C)c(C)cc2c1` the inhibition (at 3.6 µM) was -1% (inactive).
`Cc1cc(C(=O)OCC(=O)Nc2nccs2)c2ccccc2n1` was tested, and the inhibition (at 3.6 µM) was 9.68% (inactive).
In the case of `C/C(=N/NC(=O)CC(=O)N/N=C(\C)c1ccc([N+](=O)[O-])cc1)c1ccc([N+](=O)[O-])cc1`, the inhibition (at 3.6 µM) is reported as 11.2% (inactive).
For `COc1ccc(CNC(=O)COC(=O)/C=C/c2ccc(S(=O)(=O)N3CCOCC3)cc2)cc1`, the inhibition (at 3.6 µM) was -2.01% (inactive).
In the case of `O=C(CCCl)Nc1ccc(S(=O)(=O)NCc2ccco2)cc1`, the inhibition (at 3.6 µM) is reported as 4.49% (inactive).
With `COC(=O)CC1=NN(c2ccccc2)C(=O)C1` the inhibition (at 3.6 µM) was -13% (inactive).
In the case of `CC(=O)Nc1ccc(CC#N)cc1`, the inhibition (at 3.6 µM) is reported as -7.92% (inactive).
`OC(c1ccccc1)C(CN1CCOCC1)c1ccccc1` (stereo not drawn) was tested, and the inhibition (at 3.6 µM) was 7.15% (inactive).
With `CCCc1nc2oc3c(=O)[nH]cnc3c2c2c1COC(C)(C)C2` the inhibition (at 3.6 µM) was -9.43% (inactive).
`O=C(Nc1ccc(-c2ccc3nncn3n2)cc1)C1CCCCC1` was tested, and the inhibition (at 3.6 µM) was -6.47% (inactive).
For `c1csc(-c2nnc(COc3ncnc4sccc34)o2)c1`, the inhibition (at 3.6 µM) was -7.72% (inactive).
With `CCCCSc1nnc2c(n1)OC=Nc1ccccc1-2` the inhibition (at 3.6 µM) was 11.2% (inactive).
`COc1ccc(NC(=O)C2CCC(CNc3c(N4CCCCC4)c(=O)c3=O)CC2)c(OC)c1` (stereo not drawn) was tested, and the inhibition (at 3.6 µM) was 1.5% (inactive).
With `COc1ccc(C)cc1NC(=O)c1ccc(-c2ccc(C(C)=O)cc2)o1` the inhibition (at 3.6 µM) was 6.7% (inactive).
For `COC(=O)c1ccc(COc2ccc(/C=N/NC(=O)C(=O)Nc3ccc(OC)cc3)cc2OC)o1`, the inhibition (at 3.6 µM) was -13.4% (inactive).
For `O=C(NCc1ccc(F)cc1)C1CCC(CNc2c(N3CCOCC3)c(=O)c2=O)CC1` (stereo not drawn), the inhibition (at 3.6 µM) was 43.3% (inactive) and the inhibition (measured here: mean retest inhibition, at 5.5 µM) was -8.27%.
For `Cc1ccccc1Nc1nc(N)nc(CSc2nnc3ccccn23)n1`, the inhibition (at 3.6 µM) was 4.62% (inactive).
With `CC(C)c1c(O)nc(SCCOc2ccc(Cl)cc2)[nH]c1=O` the inhibition (at 3.6 µM) was 7.19% (inactive).
In the case of `CCc1ccc(-n2c(SCc3cc(=O)n4cc(Br)ccc4n3)nc3[nH]ncc3c2=O)cc1`, the inhibition (at 3.6 µM) is reported as -10.8% (inactive).
With `COCCSc1nnc(NC(=O)c2cc(OC)c(OC)cc2[N+](=O)[O-])s1` the inhibition (at 3.6 µM) was 15.5% (inactive).
`Cc1nc2ccccn2c1C(=O)NN=C1CCN(C)CC1` was tested, and the inhibition (at 3.6 µM) was -1.88% (inactive).
`CN1CCN(c2ncc3c(n2)CC(c2ccccc2F)CC3=O)CC1` (stereo not drawn) was tested, and the inhibition (at 3.6 µM) was 2.14% (inactive).
With `Cc1cc(=O)oc2cc(OCCC[n+]3ccccc3)ccc12` the inhibition (at 3.6 µM) was 2.56% (inactive).
For `O=C1COc2ccc(C(=O)COC(=O)C3CC(O)CN3S(=O)(=O)c3ccc(Cl)cc3)cc2N1` (stereo not drawn), the inhibition (at 3.6 µM) was -2.3% (inactive).
In the case of `O=C(C[n+]1cc(-c2ccc(Cl)c(Cl)c2)n2c1CCC2)c1cccs1`, the inhibition (at 3.6 µM) is reported as 2.29% (inactive).
In the case of `O=C(COC(=O)c1ccc(Cl)nc1)NCc1cccs1`, the inhibition (at 3.6 µM) is reported as -9.13% (inactive).
For `CCCCCN(C(=O)NC(=O)Nc1cccc(C)c1C)S(C)(=O)=O`, the inhibition (at 3.6 µM) was -12.7% (inactive).
`CC1=NNC(=O)C1CC(=O)N/N=C/c1ccncc1` (stereo not drawn) was tested, and the inhibition (at 3.6 µM) was 8.8% (inactive).
For `Cc1nc2cccnc2nc1C`, the inhibition (at 3.6 µM) was -6.92% (inactive).
With `CCN(CC)S(=O)(=O)c1ccc(NC(=O)c2cccnc2Cl)c(NC(=O)c2cccnc2Cl)c1` the inhibition (at 3.6 µM) was 9.89% (inactive).
For `C=CCc1cccc2cc(C(=O)NC3CCCC3)c(=O)oc12`, the inhibition (at 3.6 µM) was 3.42% (inactive).
For `Cc1cc(C(=O)Cn2cnc3cc([N+](=O)[O-])ccc3c2=O)c(C)n1CC1CCCO1` (stereo not drawn), the inhibition (at 3.6 µM) was 5.54% (inactive).
For `O=C1[C@@H]2C(c3cccnc3)=NO[C@@H]2C(=O)N1c1ccc(Cl)cc1Cl`, the inhibition (at 3.6 µM) was 13.9% (inactive).
In the case of `COc1ccc(OC)c(-n2c(=S)[nH]c3cc(C(=O)N4CCCCC4)ccc3c2=O)c1`, the inhibition (at 3.6 µM) is reported as 4.34% (inactive).
In the case of `CCOC(=O)c1sc(NC(=O)CSc2n[nH]c(CC)n2)nc1C`, the inhibition (at 3.6 µM) is reported as -5.04% (inactive).
In the case of `Cc1ccc(NNC(=O)C2CCC2)cc1C`, the inhibition (at 3.6 µM) is reported as -0.66% (inactive).
With `COc1ccccc1Cn1c(CO)nc2ccccc21` the inhibition (at 3.6 µM) was 17.8% (inactive).
For `C=CCN(CC=C)C(=O)COC(=O)c1n[nH]c2ccccc12`, the inhibition (at 3.6 µM) was 5.16% (inactive).
For `CCCNc1c(N)c(=O)c1=O`, the inhibition (at 3.6 µM) was -3% (inactive).
`CC(NC(=O)C(=O)Nc1nccs1)c1ccccc1` (stereo not drawn) was tested, and the inhibition (at 3.6 µM) was 12.6% (inactive).
For `O=S(=O)(NCCc1csc(-c2ccccc2)n1)c1cccnc1`, the inhibition (at 3.6 µM) was 4.16% (inactive).
In the case of `COc1ccc(/C=N/NS(=O)(=O)c2ccc(NC(C)=O)cc2)cc1`, the inhibition (at 3.6 µM) is reported as 10.1% (inactive).
In the case of `O=C(COC(=O)/C=C/c1ccc2c(c1)OCO2)NC1CCS(=O)(=O)C1` (stereo not drawn), the inhibition (at 3.6 µM) is reported as -0.46% (inactive).
`COc1ccc(CCNC(=O)C(=O)Nc2ccc3nc4n(c(=O)c3c2)CCCCC4)cc1OC` was tested, and the inhibition (at 3.6 µM) was -7.43% (inactive).
For `COc1cc(N/C=C2\CC(=O)NC(C)=C2C#N)cc(OC)c1OC`, the inhibition (at 3.6 µM) was -11.2% (inactive).
For `CCOc1ccc(CCN2C(=O)c3cccnc3C2=O)cc1OCC`, the inhibition (at 3.6 µM) was 3.14% (inactive).
For `CCN1CCc2nc(NC(=O)c3cc(F)c(F)cc3Cl)sc2C1`, the inhibition (at 3.6 µM) was -6.97% (inactive).
For `CNC(=O)C(NC(=O)c1ccccc1)=C(C)C`, the inhibition (at 3.6 µM) was 3.15% (inactive).
`CC(C)c1nc(SCC(=O)NC(=O)NC(C)(C)C)n[nH]1` was tested, and the inhibition (at 3.6 µM) was -8.54% (inactive).
For `Cc1nnc2n1N=C(c1ccc3c(c1)NC(=O)CO3)CS2`, the inhibition (at 3.6 µM) was -5.45% (inactive).
`O=C1C2C3C=CC(C3)C2C(=O)N1c1ccc(-c2nc3ccccc3c(=O)o2)cc1` (stereo not drawn) was tested, and the inhibition (at 3.6 µM) was 1.56% (inactive).
For `O=C(NCc1ccncc1)NC12CC3CC(CC(C3)C1)C2`, the inhibition (at 3.6 µM) was 4.57% (inactive).
`NS(=O)(=O)c1ccc(NC(=S)NC(=O)c2cccc(Br)c2)cc1` was tested, and the inhibition (at 3.6 µM) was 4.21% (inactive).
`O=C(Nc1nnc(COc2ccccc2)s1)Nc1ccccc1F` was tested, and the inhibition (at 3.6 µM) was 3.12% (inactive).
`CCOC(=O)CNC(=O)CSc1ccc2nnc(-c3cccnc3)n2n1` was tested, and the inhibition (at 3.6 µM) was -13.1% (inactive).
With `C=CCC1(C#N)C(=S)NC(C)=C(C(=O)OCC)C1c1ccccc1` (stereo not drawn) the inhibition (at 3.6 µM) was -2.23% (inactive).
